# Assay outcomes from PubChem.
# JMJD2A Tudor: blocks the human JMJD2A Tudor domain; AlphaScreen JMJD2A-Tudor / H3K4me3 peptide binding; O75164; 4.4% of 390,000 active; Potency, µM (titrated, usually from 114 µM), for the others: at the top dose activity change, negative = inhibition, usual class: inhibitors; further: on the % scale 0 is the no-effect control and ±100 the full control effect; nearly all actives have a fitted effect of over 50% in size
# G9a block: blocks human histone lysine methyltransferase G9a. Q96KQ7. G9a H3K9 monomethylation, AlphaScreen, 2 h. Potency, µM (doses to about 102 µM), without a hit: at the highest dose activity, negative = inhibition, hits mostly inhibitors. 8.8% of 350,000 active. AID 504332; further: on the % scale 0 is the no-effect control and ±100 the full control effect; nearly all actives have a fitted effect of over 75% in size
# Target sequence (Q96KQ7 913-1193 limits assumed): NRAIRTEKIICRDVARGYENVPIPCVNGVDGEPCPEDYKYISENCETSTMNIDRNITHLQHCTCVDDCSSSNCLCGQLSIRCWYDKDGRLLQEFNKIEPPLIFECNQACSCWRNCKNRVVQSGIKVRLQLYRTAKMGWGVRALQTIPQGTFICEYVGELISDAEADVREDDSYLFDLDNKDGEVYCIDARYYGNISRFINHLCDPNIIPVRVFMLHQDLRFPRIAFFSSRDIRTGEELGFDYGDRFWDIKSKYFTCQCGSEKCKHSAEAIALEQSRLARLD
#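 Enzyme 20 nM + cpd, 15 min RT; add b-H3K9 pep 500 nM / SAM 20 uM; 2 h RT; anti-H3K9me1 Ab 0.5 ug/mL + SA donor / anti-rabbit acceptor beads 20 ug/mL each, 10 min; AlphaScreen read.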
# HP1b binding inh: blocks HP1-beta chromodomain binding to methylated histone tails | P83916 | AlphaScreen HP1-beta / biotin-H3K9me3 peptide binding | Potency, µM (doses to about 114 µM), without a hit: top-dose activity change, negative = inhibition, usual class: inhibitors | 0.56% of 390,000 active | AID 540317; further: nearly all actives have a fitted effect of over 70% in size
# Target sequence (P83916 whole entry, looked up): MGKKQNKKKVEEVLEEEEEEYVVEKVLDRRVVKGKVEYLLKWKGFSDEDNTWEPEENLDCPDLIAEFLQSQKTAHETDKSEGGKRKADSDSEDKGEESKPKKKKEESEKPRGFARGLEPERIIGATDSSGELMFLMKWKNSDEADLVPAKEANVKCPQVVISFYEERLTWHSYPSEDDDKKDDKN
#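 AlphaScreen: HP1-beta (50 nM) preformed 30 min with biotin-H3(1-18)K9me3 peptide (50 nM) in PBS pH 7.4, 0.01% Tween-20. Compound added for 30 min at RT, then streptavidin donor/nickel chelate acceptor beads (10 ug/mL) for 30 min.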
# BAZ2B block: blocks human BAZ2B; AlphaScreen BAZ2B-H3K14Ac peptide displacement; 4.4% of 360,000 active; AID 504333; Potency, µM (titrated, usually from 114 µM), without a hit: top-dose activity change, negative = inhibition, usual class: inhibitors; further: on the % scale 0 is the no-effect control and ±100 the full control effect; nearly all actives have a fitted effect of over 60% in size
#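 Inhibition is scored as reduced AlphaScreen emission. The BAZ2B/b-H3(5-23)K14Ac complex (50 nM each) in PBS pH 7.4, 0.01% Tween-20 meets compound (up to 110 uM) for 30 min at RT before bead addition.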
# Sfp inh: blocks B. subtilis Sfp PPTase activity | AID 1490 | 3.5% of 310,000 active | Q9F4F7 | Potency, µM, inactives show largest response in the series, negative = inhibition, actives largely listed as inhibitors | Biochemical Sfp PPTase activity, qHTS;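 further: the enzyme is Sfp with the accession as filed and its product quenches rhodamine fluorescence; 0% = enzyme reaction without inhibitor and -100% = no enzyme wells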
#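 Reaction rates are the 30-min fluorescence difference (ex 525, em 598 nm) in wells containing 15 nM Sfp, 5 uM rhodamine-CoA and 12.5 uM BHQ-2-YbbR at pH 7.6 with 10 mM MgCl2.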
# L3MBTL1 inh: inhibitors of human L3MBTL1; AlphaScreen L3MBTL1–H3K9me1 peptide binding; Potency, µM (doses to about 57.1 µM), without a hit: top-dose activity, negative = inhibition, hits mostly inhibitors; 0.66% of 230,000 active; AID 485360; further: on the % scale 0 is the no-effect control and ±100 the full control effect; nearly all actives have a fitted effect of over 60% in size
#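 Read-out is AlphaScreen signal from streptavidin donor and nickel chelate acceptor beads (10 ug/mL final each) bridging L3MBTL1 (50 nM) and biotinylated K9-monomethylated H3(1-15) peptide (75 nM), after 30 min compound exposure at room temperature.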
# The depositor's hits bear a star; ? = inconclusive; . = no result shown; ! = not active in a repeat; [ ] = dose if it differs, or a comment. Hits are enriched below; roughly 12% of the tested compounds scored in any of these assays. The call rests on the fitted dose curve; in most records, active means well fitted curve in the direction sought with a large enough effect; inconclusive means small, poorly fitted or top-dose-only effect, or another doubt; inactive means no such curve, though single readings can be large; an effect the other way counts as inactive or inconclusive. Potency means the concentration at half of the fitted maximal effect.
SMILES,JMJD2A Tudor,G9a block,HP1b binding inh,BAZ2B block,Sfp inh,L3MBTL1 inh
CC(=O)NC(c1ccc(C(C)C)cc1)c1c(O)ccc2ccccc12 (stereo not given),-33%,.,15%,.,.,.
CCOc1ccc(S(=O)(=O)NCCC(=O)N(C)CC(=O)Nc2ccc(N3CCOCC3)cc2)cc1,-14%,35µM*,7%,-3%,.,4%
COCCNCCCOc1ccc(C)cc1Br,20µM*,.,-18%,56µM*,-3%,40%
O=C(COc1ccccc1[N+](=O)[O-])N/N=C/C=C/c1ccco1,-13%[57.1 µM],40µM*,19%,-38%,50µM*,-30%
C=CCNC(=O)c1ccccc1NC(=O)c1ccccc1SC,-8%,.,31%,3%,20µM*,10%
CC(C)c1ccc(OCc2ccc(C(=O)O)o2)cc1,-23%,?,-7%,79µM*,15%,.
CCOc1ccc(CN(C)CC(=O)Nc2cccc(S(=O)(=O)N(C)c3ccccc3)c2)cc1,22µM*,5µM*,?,.,-18%,-8%
Cc1ccc(C)c(NC(=O)CN2CCCN(Cc3cccc(Cl)c3)S2(=O)=O)c1,11%,3%[59 µM],48%,-2%,.,.
Cc1cc(NC(=O)CN2C(=O)NC(C)(c3ccccc3)C2=O)no1 (stereo not given),-10%,1%[59 µM],28%,2%,19%,.
Cc1nn(C)cc1CN(C)C(=O)c1cc2nc(-c3ccco3)cc(C(F)(F)F)n2n1,4%,?,42%,-31%,35µM*,4%
Cc1ccc(Nc2nnc(-c3ccc4c(c3)OCO4)o2)c(C)c1,-11%,25µM*,-14%,-10%,50µM*,2%
Cc1cc(C)c(C)c(SCC(=O)Nc2oc(C)c3c(C)n[nH]c(=O)c23)c1C,-21%,4µM*,12%,4%,.,0%
COCCCNc1nc2ccccc2[nH]c1=O,2%,5%,60%,-2%,-1%,5%
Cc1cc2c(s1)c1cnn(Cc3cc(F)cc(F)c3F)c(=O)c1n2C,-13%,.,.,.,.,.
CCOc1ccc(NS(=O)(=O)c2ccc(NC(=O)[C@@H]3CCCC[C@@H]3C(=O)O)cc2)cc1,-12%,15%[59 µM],28%,2%,33%,11%
COc1ccc(N=C2SC(CC(=O)Nc3ccc(OC)cc3OC)C(=O)N2C)cc1 (stereo not given),-15%,-28%[12.7 µM],18%,2%,-5%,-9%
C/C(=N\NC(=O)c1cccc(S(=O)(=O)N2CCCC2)c1)c1cccs1,56µM*,31%,-10%,-17%,19%,2%
NC(=O)C1CCN(C(=O)c2ccccc2SCC(=O)NCC2CCCCC2)CC1,-10%,11%[12.7 µM],18%,-8%,-1%,.
Cc1ccc2c(c1)c(C)c(C)n2CC(O)Cn1nc(C)c(Br)c1C (stereo not given),50µM*,?,-36%,45µM*,9%,-10%
CN(C)CCNC(=O)COc1cccc(Cl)c1,-6%[57.1 µM],22µM*,3%,?,-11%,4%
CCOC(=O)CN=C1CC(C)(C)CC2=C1Sc1ncnc(N(C)C)c1N2,?,4.5µM*,-3%,?,10µM*,-4%
CN(C)c1ccc(/C=C2/NC(=O)NC2=O)cc1,-17%,14%[59 µM],30%,-11%,10%,-4%
c1ccc(C(NCc2cccnc2)(c2ccccc2)c2ccccc2)cc1,.,-32%[59 µM],.,.,?,.
COc1ccc2c(c1)c(=O)c(S(=O)(=O)c1ccccc1)cn2CC(=O)Nc1ccc(C)c(Cl)c1,-19%,-8%[59 µM],19%,-21%,.,.
Cc1ccc(S(=O)(=O)/N=C2/NC(=O)/C(=C/c3ccccn3)S2)cc1,-6%,56µM*,18%,-10%,13%,1%
S=c1[nH]nc(Nc2ccc(Cl)cc2)s1,-35%,.,2%,?,?,7%
COc1cc(Cl)ccc1OCc1cc(C(=O)N2C[C@]3(C)C[C@H]2CC(C)(C)C3)no1,-15%,37%,70%,-1%,-3%,.
O=C1Nc2cc(C(=O)NCCCN3CCCC3)ccc2S/C1=C/c1ccccc1F,?,14µM*,-10%[57 µM],-38%,-28%,.
COc1ccc(/C=C2/C(=O)N(c3ccccc3)N=C2C)cc1Br,18µM*,35µM*,22µM*,13µM*,50µM*,.
